This is part of a sample that, as a whole, favours compounds with a hit. Of some 79,000 tested, about 15% had one in any assay. The source made the active and inactive calls. Cut-off read from the data, not from the text of the source: active = growth inhibition above about 70%; inactive = the rest.
Experiments:
[1] = NCI Yeast Anticancer Drug Screen. Data for the rad52 strain (AID 147);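 note: 0% = growth of vehicle-treated control cultures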; details: S. cerevisiae rad52 mutant growth inhibition, stronger effect = higher value
Method in brief: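 Yeast strain carrying a DNA damage repair alteration was exposed to test compounds. Growth inhibition was measured relative to vehicle-treated controls.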

[2] = NCI Yeast Anticancer Drug Screen. Data for the wt1 strain (AID 149);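 note: 0% = growth of vehicle-treated wt1 cultures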; details: S. cerevisiae wt1 strain (SPY 50644) growth inhibition, stronger effect = higher value
Method in brief: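 wt1 yeast, compound-treated; % growth inhibition vs vehicle control.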

[3] = NCI Yeast Anticancer Drug Screen. Data for the rad50EPP+ strain (AID 151);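 note: 0% = growth of vehicle-treated control cultures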; details: S. cerevisiae rad50 mutant strain, stronger effect = higher value
Method in brief: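 Yeast strain carrying rad50 alteration (rad50EPP+) exposed to compounds; growth inhibition measured relative to vehicle-treated controls.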

[4] = NCI Yeast Anticancer Drug Screen. Data for the mgt1 strain (AID 153); details: S. cerevisiae mgt1 mutant growth inhibition, stronger effect = higher value
Method in brief: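 Yeast mgt1 strain (DNA repair/cell-cycle alteration panel) exposed to compounds; growth inhibition measured relative to vehicle-treated controls.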

[5] = NCI Yeast Anticancer Drug Screen. Data for the rad50 strain (AID 155);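 note: 0% = growth of vehicle-only cultures of the same strain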; details: S. cerevisiae rad50 strain growth inhibition, stronger effect = higher value
Method in brief: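 Genetically altered yeast (DNA repair pathway); compound treatment; growth inhibition vs vehicle ctrl.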

[6] = NCI Yeast Anticancer Drug Screen. Data for the mec2-1 strain (AID 157); details: S. cerevisiae mec2-1 strain, stronger effect = higher value
Method in brief: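 mec2-1 yeast strain, carrying an alteration in DNA damage repair or cell cycle control, was exposed to compounds; growth inhibition was measured relative to vehicle-treated controls.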

[7] = NCI Yeast Anticancer Drug Screen. Data for the rad14 strain (AID 159);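 note: 0% = growth of vehicle-treated control cultures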; details: S. cerevisiae rad14 strain growth inhibition, stronger effect = higher value
Method in brief: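 Test compounds were applied to a repair-deficient yeast strain. Its growth was then compared with that of cultures given vehicle alone, and inhibition was expressed relative to those controls.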

[8] = NCI Yeast Anticancer Drug Screen. Data for the sgs1 mgt1 strain (AID 161);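 note: 0% = growth of cultures given vehicle only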; details: S. cerevisiae sgs1 mgt1 strain, stronger effect = higher value
Method in brief: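 Compounds are added to genetically altered yeast, and growth is compared with cultures given vehicle alone to give percent inhibition.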

[9] = NCI Yeast Anticancer Drug Screen. Data for the CLN2oe strain (AID 163);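 note: 0% = growth of vehicle-only control cultures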; details: S. cerevisiae CLN2oe strain, stronger effect = higher value
Method in brief: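 Yeast cells carrying a defined cell-cycle control alteration were exposed to test compounds. Growth inhibition was scored against vehicle-treated control cultures.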

[10] = NCI Yeast Anticancer Drug Screen. Data for the cln2 rad14 strain (AID 165);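 note: 0% = growth equal to vehicle treated cultures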; details: S. cerevisiae cln2 rad14 strain, stronger effect = higher value
Method in brief: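 Yeast carrying cln2 and rad14 alterations (cell cycle control and DNA damage repair) were exposed to compounds. Growth inhibition was measured against vehicle-treated controls.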

[11] = NCI Yeast Anticancer Drug Screen. Data for the bub3 strain (AID 167); details: S. cerevisiae bub3 mutant strain, stronger effect = higher value
Method in brief: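 Yeast carrying a defined mutation is treated with each compound, and growth is compared with that of vehicle-exposed cells to give inhibition.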

[12] = NCI Yeast Anticancer Drug Screen. Data for the wt2 strain (AID 169);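 note: 0% = growth of vehicle-treated yeast cultures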; details: S. cerevisiae wt2 strain growth inhibition, stronger effect = higher value
Method in brief: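 Yeast cells were exposed to test compounds, and growth inhibition was measured relative to vehicle-treated controls.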

[13] = NCI Yeast Anticancer Drug Screen. Data for the mlh1 strain (AID 171);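 note: 0% = growth of vehicle-treated control cultures of the same strain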; details: S. cerevisiae mlh1 strain growth inhibition, stronger effect = higher value
Method in brief: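 Yeast carrying a defined genetic alteration in DNA damage repair or cell cycle control were exposed to test compounds. Growth inhibition was measured relative to vehicle-treated controls.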

[14] = NCI Yeast Anticancer Drug Screen. Data for the sgs1 strain (AID 173);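 note: 0% = growth of vehicle-only control cultures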; details: S. cerevisiae sgs1 mutant, stronger effect = higher value
Method in brief: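 Yeast mutant strains carrying defined defects in DNA damage repair or cell cycle control were exposed to test compounds. Growth inhibition was scored against vehicle-treated controls.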

[15] = NCI Yeast Anticancer Drug Screen. Data for the mlh1 rad18 strain (AID 175); details: S. cerevisiae mlh1 rad18 strain growth inhibition, stronger effect = higher value
Method in brief: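 Growth inhibition of the yeast strain was measured after compound exposure and expressed relative to vehicle-treated controls. The strain carries defined defects in DNA damage repair.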

[16] = NCI Yeast Anticancer Drug Screen. Data for the rad18 strain (AID 177); details: S. cerevisiae rad18 mutant growth inhibition, stronger effect = higher value
Method in brief: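 Yeast carrying a defined DNA damage repair alteration were exposed to compounds. Growth inhibition was expressed relative to vehicle-treated controls.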

[17] = at 5.0 µM (retest, dose inferred, filed as 0.5)
[18] = at 50.0 µM (retest, dose inferred, filed as 5.0)

Measured: growth inhibition

CSC(=S)N/N=C/c1ccccc1
active: [3]; at 100.0 µM 75% | [5]; at 11.0 µM 82% | [5]; at 33.0 µM 83% | [5]; [18] 86% | [5]; at 50.0 µM 94.6% | [5]; at 100.0 µM 82% | [6]; [18] 76% | [6]; at 50.0 µM 75.8% | [8]; [18] 87% | [8]; at 50.0 µM 75.2% | [11]; [18] 82% | [11]; at 50.0 µM 90% | [15]; [18] 85% | [15]; at 50.0 µM 89.5% | [16]; at 11.0 µM 86% | [16]; at 33.0 µM 86% | [16]; at 100.0 µM 81%
inactive: [1]; at 1.2 µM 10% | [1]; at 3.7 µM 20% | [1]; at 11.0 µM 53% | [1]; at 33.0 µM 67% | [1]; at 100.0 µM 67% | [2]; at 1.2 µM 4% | [2]; at 3.7 µM 11% | [2]; at 11.0 µM 29% | [2]; at 33.0 µM 48% | [2]; at 100.0 µM 43% | [3]; at 1.2 µM -1% | [3]; at 3.7 µM 2% | [3]; at 11.0 µM 16% | [3]; at 33.0 µM 60% | [4]; at 1.2 µM 3% | [4]; at 3.7 µM 2% | [4]; at 11.0 µM 22% | [4]; at 33.0 µM 27% | [4]; at 100.0 µM 39% | [5]; at 1.2 µM 28% | [5]; at 3.7 µM 57% | [5]; [17] 38% | [6]; at 1.2 µM 5% | [6]; at 3.7 µM 13% | [6]; [17] 48% | [6]; at 11.0 µM 10% | [6]; at 33.0 µM 20% | [6]; at 100.0 µM 23% | [7]; at 1.2 µM -1% | [7]; at 3.7 µM -1% | [7]; at 11.0 µM 12% | [7]; at 33.0 µM 22% | [7]; at 100.0 µM 29% | [8]; [17] 26% | [9]; at 1.2 µM -3% | [9]; at 3.7 µM 3% | [9]; at 11.0 µM 14% | [9]; at 33.0 µM 22% | [9]; at 100.0 µM 17% | [10]; [17] 16% | [10]; [18] 21% | [10]; at 50.0 µM 49.3% | [11]; at 1.2 µM 32% | [11]; at 3.7 µM 28% | [11]; [17] 46% | [11]; at 11.0 µM 59% | [11]; at 33.0 µM 60% | [11]; at 100.0 µM 59% | [12]; at 1.2 µM -2% | [12]; at 3.7 µM 2% | [12]; at 11.0 µM 16% | [12]; at 33.0 µM 28% | [12]; at 100.0 µM 37% | [13]; at 1.2 µM 1% | [13]; at 3.7 µM 3% | [13]; at 11.0 µM 25% | [13]; at 33.0 µM 26% | [13]; at 100.0 µM 37% | [14]; at 1.2 µM 0% | [14]; at 3.7 µM 5% | [14]; at 11.0 µM 21% | [14]; at 33.0 µM 44% | [14]; at 100.0 µM 55% | [15]; [17] 48% | [16]; at 1.2 µM 23% | [16]; at 3.7 µM 55%

OC(Cc1cccc2ccccc12)CN1CCC(c2ccccc2)CC1 (stereo not drawn)
inactive: [1]; at 1.2 µM 52% | [1]; at 3.7 µM 66% | [1]; at 11.0 µM 69% | [2]; at 1.2 µM 12% | [2]; at 3.7 µM 28% | [2]; at 11.0 µM 34% | [2]; at 33.0 µM 61% | [3]; at 1.2 µM 24% | [3]; at 3.7 µM 5% | [3]; at 11.0 µM 23% | [3]; at 33.0 µM 38% | [3]; at 100.0 µM 60% | [4]; at 1.2 µM 64% | [5]; at 1.2 µM 6% | [5]; at 3.7 µM 53% | [5]; [17] 55% | [5]; at 11.0 µM 66% | [5]; [18] 68% | [6]; at 1.2 µM 17% | [6]; at 3.7 µM 26%
active: [1]; at 33.0 µM 91% | [1]; at 100.0 µM 97% | [2]; at 100.0 µM 75% | [4]; at 3.7 µM 72% | [4]; at 11.0 µM 81% | [4]; at 33.0 µM 96% | [4]; at 100.0 µM 99% | [5]; at 33.0 µM 86% | [5]; at 50.0 µM 86.7% | [5]; at 100.0 µM 96%
